Structures are written as SMILES. Results filed as inconclusive are left out. A call without a number means that no potency is given here. Active and inactive are the calls of the source. Calls follow the shape of the dose curve; as a rule, active = well fitted inhibition curve with a large enough effect; inconclusive = small, poorly fitted or top-dose-only effect; inactive = flat fitted curve, though single readings scatter.

Our source for the Potency values is PubChem BioAssay AID2530 (National Center for Advancing Translational Sciences (NCATS), 2010).
Potency is read from the fitted curve at half-maximal effect.

The test deals with Luciferin 4-monooxygenase (Photuris pensylvanica) (UniProt Q27757). As to the kind of experiment: Secondary Assay for Luciferase (Kinase-Glo TM) Inhibition Counterscreen. The settings on record: Kinase-Glo luciferase enzyme, luminescence; series mostly up to 58.1 µM. An outline of the steps:
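Inhibition was fitted with the Hill equation after normalizing luminescence to DMSO (basal) and 40 uM SIB 1757 (full inhibition). Kinase-Glo luciferase ran for 8 min at room temperature in imidazole buffer pH 7.2 with KCl, MgCl2 and 10 uM ATP.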
For orientation: Kinase-Glo reads ATP consumption through a luciferase reaction.
For the compound `O=S1(=O)N=C(Oc2ccccc2)c2ccccc21`, the Potency entry was “inactive”.
As to `O=C(/C=C/c1ccc2c(c1)OCO2)c1ccccn1`, the Potency was 5.8 µM (active).
In the case of `COc1ccc2c(c1)c1ccc3c(c1n2C)C(=O)C=CC3=O` it was “inactive”; in that of `O=C1c2ccccc2C(=O)N1C1CCCCC1`, “inactive”.
Take `Cn1c2cc(S(C)=O)sc2c2cnn(Cc3cccc(N)c3)c(=O)c21` (centres undefined): the Potency result is “inactive”.
In the case of `CCOc1ccc(C(=O)O/N=C(\N)c2ccccn2)cc1`, the Potency was 5.8 µM (active).
As to `COc1cccc(N2C(=O)c3ccccc3C2=O)n1`, the Potency result is “inactive”.
Consider `Cc1ccc(NS(=O)(=O)c2ccc3c(ccn3C)c2)cc1C`, for which the Potency result is “inactive”.
`Cc1cccc(OC2=NS(=O)(=O)c3ccccc32)c1`: the Potency result is “inactive”.
For `O=C1c2ccccc2C(=O)N1c1cccc2cnccc12`, the Potency result was “inactive”.
Consider `O=C1c2ccccc2C(=O)N1c1cccc(O)c1`, for which the Potency entry is “inactive”.
With `O=C(c1ccccc1)n1c(=S)nc2ccccn21`, the Potency was 5.17 µM (active).
On to `CC(=O)N1CCCc2cc(S(=O)(=O)Nc3ccc(C)c(C)c3)ccc21`, for which the Potency entry was “inactive”.
Take `Cc1nc(-c2ccc(S(=O)(=O)Nc3ccc(C)c(C)c3)s2)cs1`: the Potency result is “inactive”.
In the case of `Cc1ccc2c(c1)c1ccc3c(c1n2C)C(=O)C=CC3=O` it was “inactive”; in that of `O=C1CCc2cc(S(=O)(=O)Nc3ccccn3)ccc2N1`, “inactive”; in that of `N/C(=N\OC(=O)c1ccccc1)c1ccccn1`, 4.61 µM (active).
In the case of `CNc1cccc(S(=O)(=O)N2CCN(S(=O)(=O)c3ccc4c(c3)OCCO4)CC2)c1` it was “inactive”; in that of `COC(=O)CSC1=NS(=O)(=O)c2ccccc21`, “inactive”.
Turning to `O=C1CCc2cc(S(=O)(=O)Nc3cccnc3)ccc2N1`, the Potency entry was “inactive”.
In the case of `CCOC(=O)C(C(C)=O)c1c(Br)c(O)c(O)c2c(C(=O)c3ccc(C)cc3)coc12` (centres undefined) it was “inactive”; in that of `O=C1CCc2cc(S(=O)(=O)Nc3ccc4c(c3)OCCO4)ccc2N1`, “inactive”; in that of `COc1cc(/C=N/N2C(C)CCCC2C)cc(OC)c1O` (centres undefined), “inactive”.
As for `O=C1CCc2cc(S(=O)(=O)Nc3ccc(Cl)cc3)ccc2N1`, the entry is “inactive”; as for `Cc1ccc(N2C(=O)c3ccccc3C2O)nc1` (centres undefined), 6.51 µM (active); as for `O=C1C(Cl)=C(NC(=O)c2ccccc2)C(=O)C(Cl)=C1NC(=O)c1ccccc1`, “inactive”.
On to `O=C1CCc2cc(S(=O)(=O)Nc3cccc(-c4ccccc4)c3)ccc2N1`, for which the Potency entry is “inactive”.
Turning to `COc1ccc(N=Nc2n(C)c3ccccc3[n+]2C)cc1`, the Potency was 10.3 µM (active).
With `O=C1c2ccccc2C(=O)N1c1cccc(Cl)c1`, the Potency result was “inactive”.
`O=C1c2ccccc2C(=O)N1c1ccc(Cl)cc1`: the Potency result was “inactive”.
As for `O=S1(=O)N=C(Oc2cccc(Cl)c2)c2ccccc21`, the Potency entry is “inactive”.
On to `O=C1c2ccccc2C(=O)N1c1cccnc1`, for which the Potency entry was “inactive”.
Turning to `Cc1ccc(NS(=O)(=O)c2ccc3c(c2)NC(=O)CO3)cc1C`, the Potency result is “inactive”.
Consider `Cc1cccc(NS(=O)(=O)c2ccc3c(c2)CCC(=O)N3)c1`, for which the Potency result is “inactive”.
As for `O=C1CCc2cc(S(=O)(=O)Nc3ccccc3-c3ccccc3)ccc2N1`, the Potency entry is “inactive”.
With `O=[N+]([O-])c1cc2oc3c(c2c(C=NCc2ccccc2)c1O)CCCC3`, the Potency entry is “inactive”.
As for `Cc1ccc(NS(=O)(=O)c2ccc3c(c2)CCC(=O)N3)cc1C`, the entry is “inactive”.
Turning to `Cc1cc(N2C(=O)c3ccccc3C2=O)no1`, the Potency result was “inactive”.
As to `COc1ccc(-c2nc(-c3ccccn3)no2)cc1`, the Potency is 2.91 µM (active).
